Screens from PubChem BioAssay.
Most compounds without a hit are left out; they make up all but 3.3% or so of the library.
AmpC no deterg – blocks E. coli AmpC beta-lactamase in detergent-free assay; AmpC nitrocefin hydrolysis, absorbance 480 nm, 0.0001% Triton; P00811; Potency, µM (highest dose often 57.1 µM), inactives show top-dose activity change, negative = inhibition, actives largely listed as inhibitors; 330,000 compounds, 0.52% hits; AID 485341;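 further: plate controls were no compound for no effect and no enzyme for full effect; nearly all actives have a fitted effect of over 20% in size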
Target sequence (P00811 whole entry, looked up): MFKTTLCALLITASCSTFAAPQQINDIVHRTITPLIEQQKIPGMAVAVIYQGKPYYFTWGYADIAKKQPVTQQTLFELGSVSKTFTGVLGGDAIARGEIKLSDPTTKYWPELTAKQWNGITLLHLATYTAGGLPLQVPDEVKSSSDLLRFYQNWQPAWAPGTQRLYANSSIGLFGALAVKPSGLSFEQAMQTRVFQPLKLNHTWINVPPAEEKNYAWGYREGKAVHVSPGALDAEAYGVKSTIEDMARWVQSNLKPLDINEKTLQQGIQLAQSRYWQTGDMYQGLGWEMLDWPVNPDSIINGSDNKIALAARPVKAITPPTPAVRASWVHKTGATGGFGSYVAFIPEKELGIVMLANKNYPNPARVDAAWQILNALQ
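AmpC (5.3 nM in the dispensed reagent) in 20 mM phosphate pH 7.0 with 0.01% (detergent screen) or 0.0001% Triton X-100 was preincubated with compounds for 15 min at room temperature. Nitrocefin was then added from an 800 uM solution, and hydrolysis was followed at 480 nm.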
AmpC inh detg – blocks E. coli AmpC beta-lactamase in detergent assay. P00811. AmpC hydrolysis of nitrocefin, absorbance 480 nm, 0.01% Triton. Potency, µM (doses to about 114 µM), without a hit: at the top dose activity change, negative = inhibition, hits mostly inhibitors. 370,000 compounds, 0.041% hits;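 further: 0% = no-compound wells and -100% = no-enzyme wells; nearly all actives have a fitted effect of over 25% in size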
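20 mM phosphate pH 7.0 + 0.01% (detergent screen) or 0.0001% Triton X-100; 5.3 nM AmpC reagent; cpd preinc 15 min RT; nitrocefin (800 uM stock) to start; A480 q20 s × 4 min; Activity was normalised to no-enzyme and no-compound control wells.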
Sm TGR inh – inhibitors of Schistosoma mansoni thioredoxin glutathione reductase; Q962Y6; purified TGR, DTNB reduction, TNB absorbance 405 nm; Potency, µM (doses to about 114 µM), for inactives: at the highest dose activity change, negative = inhibition, actives largely listed as inhibitors; 360,000 compounds, 3% hits; AID 485364; further: nearly all actives have a fitted effect of over 60% in size
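First, TGR (20 nM dispensed) and NADPH were mixed with compound. Second, a 15 min room-temperature incubation followed. Third, further NADPH and then DTNB were added to start the reaction. Finally, TNB absorbance was monitored kinetically.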
The depositor's hits bear a star; ? = inconclusive; nt = not tested or not shown; [ ] = another dose, or the depositor's remark. The call rests on the fitted dose curve; in most records, active means well fitted curve in the direction sought with a large enough effect; inconclusive means small, poorly fitted or top-dose-only effect, or another doubt; inactive means no such curve, though single readings can be large; an effect the other way counts as inactive or inconclusive. Unless noted, on the % scale 0 is the no-effect control and ±100 the full control effect; potency means the concentration at half of the fitted maximal effect.

SMILES	AmpC no deterg	AmpC inh detg	Sm TGR inh
COc1cc(C(=O)NC(=S)Nc2ccc3[nH]c(=O)[nH]c3c2)cc(OC)c1OC	0%	-5%	1%
COc1ccc(Cn2c(=O)[nH]c3cc(C(=O)N4CCN(c5cccc(Cl)c5)CC4)ccc3c2=O)cc1	nt	?	-3%
CC1CCCCC1NC(=O)COC(=O)c1c2c(nc3ccccc13)/C(=C/c1ccco1)CC2 (configuration not stated)	16µM*	?	14µM*
CN1CCC(N(C)CC(O)c2ccccc2)CC1 (configuration not stated)	-12%[11.4 µM]	-6%	13µM*
COCC(=O)Nc1ccc([N+](=O)[O-])cc1C	-20%	-6%	-1%
Cc1ccc(-c2nc3c(c(=O)c4ccccc4n3C)c(=O)n2Cc2ccco2)cc1	-31%	4%	32µM*
CCOc1cc(-c2sc(Nc3ccccc3)n[n+]2C)ccc1OC	26%	6%	-2%
COc1ccc([N+](=O)[O-])cc1NC(=O)/C=C/C(=O)O	-9%	-13%	-13%
CCCCn1c(N)c(N(CC(C)C)C(=O)C2=NN(c3ccccc3)C(=O)CC2)c(=O)[nH]c1=O	-12%	4%	89µM*
COC(=O)C1CCN(C(=O)CN(C)Cc2ccc(C(C)(C)C)cc2)CC1	106%	0%	2%
Cn1c(C(=O)N2CCN(Cc3ccccc3)CC2)cc2c(=O)n(C)c3ccccc3c21	94%	-11%	?
COc1cccc(CNC(=O)C(=O)NCC(c2ccco2)N2CCOCC2)c1 (configuration not stated)	3%	-13%	-14%
COc1ccc(CNC(=O)C(=O)NCC(c2cccs2)S(=O)(=O)c2ccc(C)cc2)cc1 (configuration not stated)	nt	3%	40µM*
COCc1ccc([C@@H]2C[C@H]3CN(Cc4ccccc4C)C(=O)[C@]34CCCN24)o1	61%	4%	-36%
CC(C)N1CCc2c(sc(NC(=O)CCc3ccccc3)c2C(N)=O)C1	5%	3%	-19%
Cc1csc(CNC(=O)CC2C(=O)NCCN2Cc2ccc(F)cc2Cl)n1 (configuration not stated)	-18%	6%	7%
CN(Cc1ccccc1)C(=O)c1ccc(NC(=O)C2=CSCCO2)cc1	32%	-8%	-10%
Cc1ccc(CNC(=O)COc2ccc(C)nc2[N+](=O)[O-])cc1	6%	-5%	-19%
CCC(=O)NC1=C(Cl)C(=O)C(NC(=O)CC)=C(Cl)C1=O	-25%	?	0.22µM*
CC(=O)N1N=C(c2c(-c3ccccc3)c3cc(Br)ccc3[nH]c2=O)CC1c1ccco1 (configuration not stated)	46%	-3%	13µM*
Cc1cc(Sc2nnc(N)s2)c2ccccc2n1	-26%	10%	4µM*
CCOc1ccccc1NC(=O)Cn1ncc2c(=O)oc3ccc(C)cc3c21	nt	0%	-8%
Cc1ccc(SCC(=O)NC(=O)NCCC(C)C)c(C)c1	-19%	3%	2%
O=C(Nc1cccc(S(=O)(=O)NCc2ccco2)c1)c1cc(-c2ccc(F)cc2)nc2ccccc12	-39%	1%	-10%
Cc1ccc2cc(C(c3nnnn3Cc3ccccc3)N3CCc4ccccc43)c(=O)[nH]c2c1C (configuration not stated)	4%	-1%	?
SMILES	AmpC no deterg	AmpC inh detg	Sm TGR inh
CCCCn1c(N)c(N(CC(C)C)C(=O)COC(=O)Cc2c(C)nc3ccccc3c2C)c(=O)[nH]c1=O	176%	-9%	-26%
O=C1c2ccccc2C(=O)N1Cc1nc2ccccc2c(=O)n1Cc1ccco1	-11%	-12%	4%
O=C(CCl)Nc1nc(-c2ccco2)c(-c2ccco2)s1	-25%	-11%	0.4µM*
CCCOC(=O)C1[C@H]2C(=O)N(Cc3ccco3)C[C@]23C=C[C@H]1O3 (some centres not stated)	57%	-13%	25µM*
COc1ccc(C(=O)Oc2ccc[nH]c2=O)cc1	-8%	0%	-8%
Cc1csc(SCC(=O)Nc2ccccc2C)n1	-9%	-13%	4%
O=S(=O)(NCCc1ccccc1)c1cccc(S(=O)(=O)N2CCOCC2)c1	-13%	?	35µM*
CN(C)C(=O)c1sccc1Oc1ccc(F)cc1[N+](=O)[O-]	-18%	4%	3%
CCOc1ccc(CONS(=O)(=O)c2ccc(NC(C)=O)cc2)cc1Cl	-12%	-10%	-3%
COC(=O)c1cccc(NC(=O)/C=C/c2ccc([N+](=O)[O-])cc2)c1	-25%	-12%	0%
O=C(O)CCc1ccc(-c2ccccc2)n1NC(=O)c1cccs1	-11%	3%	50µM*
CC(C)(C)NC(=O)CCCCCCCC(=O)NC(C)(C)C	14%	-9%	0%
COc1ccc2c(c1)c1c(c(=O)n(CCc3ccccc3)c(=O)n1Cc1ccccc1)n2C	nt	-1%	11%
Cc1cc(C)cc(NC(=O)CSc2nc(N)c(NC(=O)c3cccs3)c(=O)[nH]2)c1	-36%	-11%	-12%
Cc1ccc2cc(C3CC(c4ccco4)=NN3S(=O)(=O)c3ccccc3)c(Cl)nc2c1 (configuration not stated)	1%	?	-23%
CCCCC1=CC2=C(c3ccco3)C(=O)C(C)(OC(=O)c3ccc(OC)cc3)C(=O)C2=CN1CC(C)C (configuration not stated)	54%	6%	14µM*
CC1(C)CC(=O)C2=C(C1)OC(N)=C(C#N)C2C#Cc1ccccc1 (configuration not stated)	-38%	-9%	1.6µM*
COc1cccc(CNC(=O)C2CCC(=O)N(CCc3cccc(F)c3)C2)c1 (configuration not stated)	51%	2%	46%
Cc1ccc(-c2nc3c(c(=O)[nH]c(=O)n3Cc3ccccc3)n2C)o1	-24%	2%	3.5µM*
COCCn1c(Cc2ccccc2)nnc1SCC(=O)Nc1oc(C)c2c(C)n[nH]c(=O)c12	-15%	?	50µM*
O=C(CCCCCNC(=S)Nc1ccccc1)C[N+](=O)[O-]	-38%	-3%	25µM*
Cc1ccc2c(c1)CCCN2C(=O)c1ccoc1C	-8%	?	50µM*
CCCc1c(C)[nH]c2ccc(C(=O)O)cc2c1=S	-33%	40µM*	?
Cc1onc(-c2ccccc2Cl)c1C(=O)NNC(=O)c1cccc(F)c1	3%	0%	2%
O=C(CSc1nnc(-c2ccco2)o1)c1ccc(F)c(F)c1	-14%	-5%	-20%
Clc1ccc(-c2noc3ncnc(NCCc4ccccc4)c23)cc1	nt	-7%	-5%
O=S(=O)(c1ccc(Br)s1)N1CCN(c2ccc(F)cc2)CC1	-38%	-14%	25µM*
COc1ccc(CN2C(=O)/C(=C/c3ccc(-c4ccc(Cl)c(C(=O)O)c4)o3)SC2=S)cc1	-17%	-3%	?
